According to PubChem BioAssay (NCATS):
Several values for one entry are separate records, joined by “and”; a condition that tells them apart may be missing. Equal values may be shown once. Results filed as inconclusive are left out. A number with no mark means an inactive call. Activity calls are given as the source filed them. Calls follow the shape of the dose curve; as a rule, active = well fitted curve in the direction sought with a large enough effect; inconclusive = small, poorly fitted or top-dose-only effect, or another doubt; inactive = no such curve, though single readings can be large or run the other way.

assay: qHTS Assay for Identifying Gametocytocidal Compounds (AID 743244);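 as to max response: actives lower the fluorescent signal which means gametocytes are killed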; conditions: P. falciparum 3D7 stage III-V gametocytes, alamarBlue, 72 h; max response: active compounds read low
In short: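 P. falciparum 3D7 stage III–V gametocytes (20,000 cells/well) were exposed to compounds for 72 h at 37 °C, 5% CO2. AlamarBlue was then added for 24 h; decreased resorufin fluorescence (Ex 525/Em 598 nm) indicated loss of viability.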
% is scaled to controls: 0 for no effect and ±100 for the full control effect; potency is read from the fitted curve at half-maximal effect.

Which max response does the source give for `CC(=O)OCC(=O)[C@@]12OC(C)(C)O[C@@H]1C[C@H]1[C@@H]3C[C@H](F)C4=CC(=O)C=C[C@]4(C)[C@@]3(F)[C@@H](O)C[C@@]12C` here?
The max response was 1.24%.

For `COC(=O)[C@@H]1CC2=CC(=O)CC[C@]2(C)[C@@]23O[C@@H]2C[C@@]2(C)[C@@H](CC[C@@]24CCC(=O)O4)[C@H]13`, which max response is on record?
The max response was 1.84%.

For `CCCCS(=O)(=O)N[C@@H](Cc1ccc(OCCCCC2CCNCC2)cc1)C(=O)O`, which max response is on record?
Its max response is 3.65%.

For `COc1cc2c(cc1OC)C(=O)C(CC1CCN(Cc3ccccc3)CC1)C2` (configuration not stated), which max response is on record?
The max response was 3.63%.

With `Cc1ccnc(NS(=O)(=O)c2ccc(N)cc2)n1` as the molecule, how does the max response read?
Its max response is 9.97%.

For `CC(C)(C)NC(=O)[C@@H]1CN(Cc2cccnc2)CCN1C[C@@H](O)C[C@@H](Cc1ccccc1)C(=O)N[C@H]1c2ccccc2C[C@H]1O`, which max response is on record?
Its max response is 5.54%.

With `C[C@@H]1C[C@H]2[C@@H]3C[C@H](F)C4=CC(=O)C(Cl)=C[C@]4(C)[C@@]3(F)[C@@H](O)C[C@]2(C)[C@@]1(O)C(=O)CO` as the molecule, how does the max response read?
Its max response is 5.34%.

Which max response does the source give for `CC(=O)OCC(=O)[C@@]1(OC(C)=O)[C@@H](C)C[C@H]2[C@@H]3C[C@H](F)C4=CC(=O)C=C[C@]4(C)[C@@]3(F)[C@@H](O)C[C@@]21C` here?
The max response was 29%.

With `NCCCC[C@H](N[C@@H](CCc1ccccc1)C(=O)O)C(=O)N1CCC[C@H]1C(=O)O` as the molecule, how does the max response read?
Its max response is -3.1%.

Which max response does the source give for `O=C1OC2(c3ccc(O)cc3Oc3cc(O)ccc32)c2ccccc21` here?
The max response was -13.2% and 24.2%.

For `COc1ccc(OC)c(C(O)CNC(=O)CN)c1` (configuration not stated), which max response is on record?
The max response was -3.82%.

For `CC(Cc1ccccc1)(NC(=O)CN)c1ccccc1` (configuration not stated), which max response is on record?
Its max response is -4.06%.

With `C[C@]12CCC(=O)C=C1[C@@H]1C[C@@H]1[C@H]1[C@@H]3[C@@H]4C[C@@H]4[C@@]4(CCC(=O)O4)[C@@]3(C)CC[C@@H]12` as the molecule, how does the max response read?
Its max response is 5.27%.

For `CCOc1ccc(NC(=O)CC(C)O)cc1` (configuration not stated), which max response is on record?
The max response was -2.08%.

For `CC(C)COC(=O)c1ccc(N)cc1`, which max response is on record?
Its max response is 10.2%.

With `CN(C(=O)CN(CCO)CC(=O)N(C)C(C)(C)Cc1ccccc1)C(C)(C)Cc1ccccc1` as the molecule, how does the max response read?
The max response was -1.55%.

With `C=C1C[C@H]2[C@@H]3C=C(C)C4=CC(=O)CC[C@]4(C)[C@H]3CC[C@]2(C)[C@@]1(OC(C)=O)C(C)=O` as the molecule, how does the max response read?
Its max response is 18%.

With `COc1c2occc2c(OC)c2c(=O)cc(C)oc12` as the molecule, how does the max response read?
The max response was 22.1%.

With `CCN(CC)CCNC(=O)COc1ccc(Cl)cc1` as the molecule, how does the max response read?
Its max response is -6.47%.

Which max response does the source give for `CC(=O)OCC(=O)[C@@]1(O)CC[C@H]2[C@@H]3CCC4=CC(=O)C=C[C@]4(C)[C@H]3[C@@H](O)C[C@@]21C` here?
Its max response is -0.763%.

Which max response does the source give for `NC(CO)(CO)CO` here?
The max response was 0.227%.

Which Potency does the source give for `CCCCCCCCCCCCCCCC[N+](C)(C)CCN(Cc1ccc(OC)cc1)c1ncccn1` here?
The Potency was 7.08 µM (active).

Which max response does the source give for `CCOC(=O)n1ccn(C)c1=S` here?
The max response was 21.8%.

With `Nc1ccc(/C=C/c2ccc(N)cc2S(=O)(=O)O)c(S(=O)(=O)O)c1` as the molecule, how does the max response read?
Its max response is 1.42%.

For `CCN1CCC[C@H]1CNC(=O)c1c(OC)ccc(Br)c1OC`, which max response is on record?
Its max response is -8.08%.

Which max response does the source give for `CCCCN1CCCC1C(=O)Nc1c(C)cc(C)cc1C` (configuration not stated) here?
The max response was -5.69%.

Which max response does the source give for `Cc1c(C(N)=O)cc([N+](=O)[O-])cc1[N+](=O)[O-]` here?
Its max response is -0.173%.

For `CN1C(CCl)Nc2cc(Cl)c(S(N)(=O)=O)cc2S1(=O)=O` (configuration not stated), which max response is on record?
Its max response is 12.5%.

Which max response does the source give for `O=C1OCCN1/N=C/c1ccc([N+](=O)[O-])o1` here?
Its max response is 2.02%.

Which max response does the source give for `CCCCOc1ccc(OCCCN2CCOCC2)cc1` here?
The max response was 1.4%.

Which max response does the source give for `C[C@@H]1C[C@H]2[C@@H]3CCC4=CC(=O)C=C[C@]4(C)[C@@]3(F)[C@@H](O)C[C@]2(C)[C@H]1C(=O)CO` here?
The max response was 9.79%.

Which max response does the source give for `COc1cc(C(=S)N2CCOCC2)cc(OC)c1OC` here?
The max response was 7.8%.

With `COc1cccc(OC)c1C(=O)N[C@@H]1C(=O)N2[C@@H]1SC(C)(C)[C@@H]2C(=O)O` as the molecule, how does the max response read?
The max response was -0.927%.

Which max response does the source give for `CCOC(=O)COc1ccc2c(C)c(CCN(CC)CC)c(=O)oc2c1Cl` here?
The max response was -0.591%.

For `COc1ccc(CCN2CCC(Nc3nc4ccccc4n3Cc3ccc(F)cc3)CC2)cc1`, which Potency is on record?
The Potency was 3.16 µM (active).

Which max response does the source give for `CO/N=C1\CN(c2nc3c(cc2F)c(=O)c(C(=O)O)cn3C2CC2)CC1CN` (configuration not stated) here?
Its max response is -1.09%.

For `Cc1c(N(C)CS(=O)(=O)O)c(=O)n(-c2ccccc2)n1C`, which max response is on record?
The max response was 18.3%.
